Among the test systems are T-47D breast; BT-549 breast; MDA-MB-435 melanoma; SW-620 colon; MCF7 breast; HCT-116 colon; HCC-2998 colon; KM12 colon.
Holding throughout (assay): NCI-60 one-dose screen, 48 h (100 = growth as untreated, 0 = no growth, -100 = all killed)
Common to all, as to settings: 10 µM unless noted

This is part of a sample that, as a whole, favours compounds with a hit. Of some 83,000 tested, about 20% had one in any assay.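 In brief: 96-well plates, 48 h treatment, single concentration, percent growth endpoint.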 Unmarked numbers belong to inactive results. Active and inactive are the calls of the source. How the source made its calls: active means growth percent below 10; inactive means the rest.

The results in this text go back to PubChem BioAssay (NCI).

On to `Cc1ccc(NC(=O)c2sc3nc(C)c(Br)c(C)c3c2N)cc1`, for which the growth in the assay on T-47D breast was 61.9%; with BT-549 breast, 79.7%; with MDA-MB-435 melanoma, 81.8%; with SW-620 colon, 78.3%; with MCF7 breast, 59.1%; in the assay on HCT-116 colon, 72.6%. For the same molecule, the growth with HCC-2998 colon is 92.1%; in the assay on KM12 colon, 74.8%.

With `CCN(CC)CCn1c2ccc(O)cc2c2sc3cc(O)ccc3c(=O)c21`, the growth with T-47D breast is 50.4%; in the assay on BT-549 breast, 62.1%; in the assay on MDA-MB-435 melanoma it was 40.5%; with SW-620 colon, 15.5%; in the assay with MCF7 breast it was 8.08% (active); in the assay on HCT-116 colon, 12.1%. In addition, the growth in the assay with HCC-2998 colon was 42.3%; in the assay on KM12 colon it was 29.4%.

Regarding `Cc1ccc(C2=Nc3c(N)ncnc3NC(c3cccc(Nc4ccnc5cc(C(F)(F)F)ccc45)c3)C2)cc1` (configuration not stated), the growth is 38.4% in the assay on T-47D breast; 53.6% in the assay on BT-549 breast; -55.4% (active) in the assay on MDA-MB-435 melanoma; 12.3% in the assay on SW-620 colon; 8.09% (active) in the assay on MCF7 breast; 12.6% with HCT-116 colon. Further, the growth was 31% in the assay with HCC-2998 colon and 15.9% with KM12 colon.

`CC1(C)COB(OCC(C)(C)COB2OCC(C)(C)CO2)OC1`: the growth in the assay on T-47D breast was 104%; in the assay on BT-549 breast, 105%; in the assay on MDA-MB-435 melanoma, 110%; with SW-620 colon, 110%; with MCF7 breast, 107%; with HCT-116 colon it was 101%. Further, the results for the growth in the assay with HCC-2998 colon and in the assay with KM12 colon were 104% and 103%, respectively.

Turning to `Cc1c2cnccc2c(C)c2c1c1cc(C#N)ccc1n2C`, the growth in the assay with T-47D breast was -1.04% (active); in the assay on BT-549 breast, -62% (active); in the assay with MDA-MB-435 melanoma, -57.6% (active); in the assay on SW-620 colon, -0.262% (active); in the assay on MCF7 breast it was -12.2% (active); in the assay with HCT-116 colon, -22.9% (active). For the same molecule, the growth in the assay on HCC-2998 colon was -68.7% (active); with KM12 colon, 2.89% (active).

For `CCOC(=O)C1=C(N)Oc2c(sc3c(F)cccc23)C1c1ccc(O)cc1` (configuration not stated), the growth in the assay on T-47D breast was 26.5%; in the assay on BT-549 breast, 23.3%; in the assay on MDA-MB-435 melanoma it was 5.63% (active); in the assay on SW-620 colon, 31.1%; in the assay on MCF7 breast it was 14.9%; with HCT-116 colon, 26%. Moreover, the growth with HCC-2998 colon is 38%; with KM12 colon it was 24%.

Take `C=C1C(=O)O[C@H]2[C@H]1CC/C(COC(=O)C(=O)c1cn(C)c3ccc(Cl)cc13)=C\CC[C@@]1(C)O[C@@H]21`: the growth with T-47D breast was -55.6% (active); in the assay on BT-549 breast, -74.5% (active); with MDA-MB-435 melanoma it was -81.3% (active); with SW-620 colon, -69.1% (active); with MCF7 breast, -54.3% (active); in the assay on HCT-116 colon, -96.4% (active). Further, the growth was -80.3% (active) in the assay on HCC-2998 colon and -49.7% (active) in the assay with KM12 colon.

On to `COc1ccc(C2=Nc3c(N)nc(N)nc3NC(c3cccc(Nc4ccnc5cc(C(F)(F)F)ccc45)c3)C2)cc1` (configuration not stated), for which the growth is 93% in the assay on T-47D breast; 107% in the assay with BT-549 breast; 10.1% in the assay with MDA-MB-435 melanoma; 50.4% in the assay on SW-620 colon; 37.7% in the assay on MCF7 breast; 37.9% in the assay with HCT-116 colon. For the same molecule, the growth in the assay on HCC-2998 colon is 72.2%; in the assay on KM12 colon, 40.4%.

For the molecule `CCCCCCCCCc1ccc(OCCOCCOCCOCCOCCOCCOCCOCCOCCO)cc1`, the growth is 116% with T-47D breast; -9.07% (active) in the assay with BT-549 breast; 7.48% (active) in the assay on MDA-MB-435 melanoma; 19.1% with SW-620 colon; 10.9% in the assay with MCF7 breast; 11% in the assay with HCT-116 colon. Further, the growth was 23.3% in the assay with HCC-2998 colon and 13.3% in the assay on KM12 colon.

Regarding `O=C(CN1CCOCC1)Nc1nc(-c2cc3ccccc3oc2=O)cs1`, the growth in the assay on T-47D breast is 111%; with BT-549 breast, 98.5%; in the assay on MDA-MB-435 melanoma, 104%; in the assay with SW-620 colon it was 101%; in the assay on MCF7 breast, 79.2%; in the assay on HCT-116 colon it was 99%. For the same molecule, the growth in the assay with HCC-2998 colon is 103%; in the assay on KM12 colon, 100%.

Consider `CN1C(=O)/C(=C\c2nc([P+](c3ccccc3)(c3ccccc3)c3ccccc3)c(N3CCOCC3)o2)SC1=S`, for which the growth with T-47D breast was 79.4%; in the assay on BT-549 breast it was 26.5%; in the assay on MDA-MB-435 melanoma it was 60%; in the assay with SW-620 colon it was 96.2%; in the assay with MCF7 breast, 85.8%; with HCT-116 colon, 65.4%. The growth is 78% with HCC-2998 colon and 43.2% in the assay on KM12 colon.

`O=S(=O)(Nc1ccc(F)cc1F)c1ccc(-c2cnc(C3CC3)o2)cc1`: the growth with T-47D breast was 31.9%; with BT-549 breast, 17.2%; with MDA-MB-435 melanoma, -33.8% (active); with SW-620 colon, 23.7%; with MCF7 breast, 20.3%; with HCT-116 colon, 21.2%. Moreover, the growth is 54.9% in the assay on HCC-2998 colon and 30.1% in the assay with KM12 colon.

For the molecule `Cc1cc(N2CCN(CC(=O)Nc3ccc4c(ccn4C)c3)CC2)nc(N2CCCCCC2)n1`, the growth in the assay on T-47D breast is 65.4%; in the assay with BT-549 breast, 89.7%; with MDA-MB-435 melanoma, 95.2%; in the assay with SW-620 colon, 93.6%; in the assay on MCF7 breast, 77.9%; in the assay with HCT-116 colon, 85.6%. The growth is 127% in the assay with HCC-2998 colon and 93.1% in the assay with KM12 colon.

In the case of `N#CC1=C(N)Oc2c(ccc3ccccc23)C1c1ccccc1` (configuration not stated), the growth with T-47D breast was 63.5%; in the assay with BT-549 breast it was -16.5% (active); in the assay on MDA-MB-435 melanoma, -38.9% (active); in the assay with SW-620 colon, 28.2%; in the assay on MCF7 breast, 11.1%; with HCT-116 colon, 3.37% (active). The results for the growth in the assay on HCC-2998 colon and with KM12 colon were -4.65% (active) and 14.7%, respectively.
